Myc binder: binders of human c-Myc, primary screen, biochemical, small molecule microarray, anti-His fluorescence; AID 624141, 2012; 17,000 tested, 1.5% active; calls only; His-c-Myc binding; Myc proto-oncogene protein (Homo sapiens), P01106;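 active means spot fluorescence over background with P-value below 7% in all four replicate spots, showing protein binding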;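 further: score is binary with 100 for all four spots passing and 0 otherwise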
mut p53 SMM: binders of human mutant p53, primary screen, biochemical, small molecule microarray, anti-GST fluorescence. mutant tumor protein p53 (GST-tagged), Homo sapiens. small molecule microarray binding. calls only. 17,000 tested, 0.4% active;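 active means compounds whose four printed spots each glow above background more than chance allows, each with a p-value under 7%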
STAT3 SMM: STAT3 binders, primary screen, biochemical, small molecule microarray, single point, set 2. His-STAT3 binding, anti-His fluorescence. calls only. 17,000 tested, 0.2% active. AID 624138, 2012;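 active means compounds whose four printed spots each show fluorescence over background unusually high for their array block, chance value under 7%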
NFkB binder: binders of NF-kB p50 subunit, primary screen, biochemical, small molecule microarray, anti-His fluorescence; Nuclear factor NF-kappa-B p105 subunit (Homo sapiens), P19838; anti-His fluorescence binding; calls only; 17,000 tested, 1.3% active; AID 624139, 2012;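 active means spot fluorescence over background significantly raised, with a chance value under 7% in all four replicate spots of the compound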;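 further: probe protein is his-tagged human p50 processed subunit at 1 µg/ml; raw spot fluorescence signals with no normalization applied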
Target sequence (P19838 1-433 limits assumed): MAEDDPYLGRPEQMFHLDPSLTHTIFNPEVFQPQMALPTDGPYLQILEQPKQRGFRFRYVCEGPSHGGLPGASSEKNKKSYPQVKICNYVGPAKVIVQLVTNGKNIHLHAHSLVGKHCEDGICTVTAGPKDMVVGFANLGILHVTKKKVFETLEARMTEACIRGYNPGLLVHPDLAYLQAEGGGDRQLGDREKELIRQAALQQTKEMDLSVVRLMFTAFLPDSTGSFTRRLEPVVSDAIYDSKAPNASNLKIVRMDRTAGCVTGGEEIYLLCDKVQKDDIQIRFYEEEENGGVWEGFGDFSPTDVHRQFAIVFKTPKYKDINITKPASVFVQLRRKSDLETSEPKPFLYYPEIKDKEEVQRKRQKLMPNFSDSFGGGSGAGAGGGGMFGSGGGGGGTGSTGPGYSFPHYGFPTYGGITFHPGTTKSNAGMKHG
Active calls of the source: *; i = inactive; + = active, no number. In the library only some 2.5% were active in any assay of this set; here they are far more common.

SMILES	Myc binder	mut p53 SMM	STAT3 SMM	NFkB binder
Cc1noc(C)c1S(=O)(=O)Nc1ccc2c(c1)C(=O)N([C@H](C)CO)C[C@H](C)[C@@H](CN(C)C(=O)NC(C)C)OCCCC[C@H](C)O2	i	i	i	+
C[C@H](CO)N1C[C@H](C)[C@@H](CN(C)C)OCCCC[C@H](C)Oc2ccc(NC(=O)Nc3cccc4ccccc34)cc2C1=O	i	+	i	i
C[C@@H]1CN([C@H](C)CO)C(=O)c2cccc(NC(=O)NC3CCCCC3)c2O[C@H]1CN(C)C(=O)Nc1ccc(C(F)(F)F)cc1	+	i	i	+
Oc1ccccc1CNc1ccc2c(c1)ncn2C1CCCCC1	+	i	i	i
CCOc1ccc(C)cc1S(=O)(=O)n1nnc2ccccc21	+	i	i	+
C[C@H]1CN([C@@H](C)CO)C(=O)c2cccc(NC(=O)NC3CCCCC3)c2O[C@H]1CN(C)S(=O)(=O)c1ccc(Cl)cc1	+	i	i	i
C[C@@H]1CCCCO[C@@H](CN(C)C(=O)Nc2ccccc2)[C@H](C)CN([C@@H](C)CO)C(=O)c2cc(NC(=O)C3CCCCC3)ccc2O1	+	+	i	+
CC(C)(C)C(=O)CSc1nnc(-c2ccco2)n1Cc1ccco1	i	i	i	i
C[C@@H]1O[C@@H](O[C@H]2[C@H](O[C@H]3CC[C@@]4(C)C(CC[C@]5(C)C4CC=C4C6CC(C)(C)CC[C@]6(C(=O)O)CC[C@]45C)[C@]3(C)CO)OC[C@H](O)[C@@H]2O)[C@H](O)[C@H](O)[C@H]1O (some centres not stated)	i	i	i	+
O=C1O[C@@H](c2ccccc2)[C@@H](c2ccccc2)N2[C@@H](c3ccc(OCCO)cc3)[C@]3(C(=O)Nc4ccc(C#CC5=CCCCC5)cc43)[C@@H](C(=O)N3CCCCCCC3)[C@H]12	i	+	+	i
O=C1O[C@H](c2ccccc2)[C@H](c2ccccc2)N2[C@H]1[C@@H](C(=O)N1CCCCCCC1)[C@]1(C(=O)Nc3ccccc31)[C@H]2c1ccc(OCCO)cc1	+	+	i	+
COc1ccc(S(=O)(=O)N(C)C[C@H]2Oc3ccc(NC(=O)Nc4ccc(C(F)(F)F)cc4)cc3CC(=O)N([C@H](C)CO)C[C@H]2C)cc1	+	i	i	i
C[C@@H]1CCCCO[C@@H](CN(C)C(=O)Nc2cccc3ccccc23)[C@H](C)CN([C@H](C)CO)C(=O)c2cc(N(C)C)ccc2O1	+	i	i	+
C[C@H](CO)N1C[C@H](C)[C@H](CN(C)C(=O)CCC(F)(F)F)OCCCC[C@H](C)Oc2ccc(NC(=O)c3ccncc3)cc2C1=O	+	i	i	+
COc1ccc(C2(CNC(=O)CC#N)CCCC2)cc1OC	i	i	i	i
Cc1noc(C)c1S(=O)(=O)Nc1ccc2c(c1)CC(=O)N([C@H](C)CO)C[C@@H](C)[C@@H](CN(C)Cc1ccc(-c3ccccc3)cc1)O2	+	i	+	i
CC[C@H](C)C(=O)O[C@H]1CCC=C2C=C[C@H](C)C(CCC3C[C@@H](O)CC(=O)O3)[C@H]21 (some centres not stated)	i	i	i	i
C[C@H](CO)N1C[C@H](C)[C@H](CN(C)S(C)(=O)=O)OCCCC[C@H](C)Oc2ccc(NS(=O)(=O)c3ccccc3)cc2C1=O	i	i	i	+
COc1ccc(NC(=O)c2ccco2)cc1NC(=S)NC(=O)c1cc2ccccc2o1	i	i	i	i
Cc1noc(C)c1NC(=O)Nc1ccc2c(c1)C(=O)N([C@@H](C)CO)C[C@H](C)[C@@H](CN(C)C(=O)C1CCCCC1)OCCCC[C@H](C)O2	+	i	i	i
CC(=O)/C=C/C1(O)C(C)CCC2C(C)(C)CCCC21C (configuration not stated)	i	i	i	i
c1ccc(-c2noc(CSc3nnc(C4CC4)n3-c3ccccc3)n2)cc1	i	i	i	i
COc1ccc(NC(=O)CNS(=O)(=O)c2ccccc2)cc1OC	i	i	i	i
C[C@H]1CN([C@@H](C)CO)C(=O)c2cccc(NC(=O)Nc3ccc(C(F)(F)F)cc3)c2O[C@@H]1CN(C)CC1CC1	i	i	+	i
C[C@@H]1CCCCO[C@@H](CN(C)C(=O)Nc2cccc3ccccc23)[C@H](C)CN([C@H](C)CO)C(=O)c2cc(NC(=O)Nc3ccc(F)cc3)ccc2O1	+	i	i	+
SMILES	Myc binder	mut p53 SMM	STAT3 SMM	NFkB binder
O=C(O)c1cc(O)c2c(c1)C(=O)c1cccc(O)c1C2=O	i	i	i	i
COC(=O)C(CC#Cc1ccc2c(c1)[C@]1(C(=O)N2)[C@H](c2ccccc2OCCO)N2[C@H](c3ccccc3)[C@H](c3ccccc3)OC(=O)[C@H]2[C@@H]1C(=O)O)C(=O)OC	i	i	i	i
N#Cc1c(NC(=O)CSc2nnc(N)s2)sc2c1CCCC2	i	i	i	i
COC(=O)c1c(NC(=O)C(C)Oc2ccc(F)cc2)sc(C(C)=O)c1C (configuration not stated)	i	i	i	i
O=C1O[C@@H](c2ccccc2)[C@@H](c2ccccc2)N2[C@@H](c3ccccc3OCCO)[C@]3(C(=O)Nc4ccc(C#CCCO)cc43)[C@@H](C(=O)Nc3nc4ccccc4s3)[C@H]12	i	i	i	i
O=C1N(Cc2ccccc2)Cc2ccccc2C[C@@]12N=C(c1ccc(OCCCO)cc1)O[C@H]2c1ccccc1	i	+	i	+
C[C@H](CO)N1C[C@H](C)[C@@H](CN(C)CC2CC2)Oc2c(NC(=O)Nc3ccc(C(F)(F)F)cc3)cccc2C1=O	i	i	i	i
COC(=O)c1c(NC(=S)NCc2ccco2)sc2c1CCC(C)C2 (configuration not stated)	i	i	i	i
COC(=O)c1ccccc1NC(=O)c1c(NC(=O)CN2CCCCCC2)sc2c1CCC2	i	i	i	i
COc1ccc(S(=O)(=O)N(C)C[C@@H]2Oc3ccc(NC(=O)Nc4ccc(C(F)(F)F)cc4)cc3CC(=O)N([C@@H](C)CO)C[C@H]2C)cc1	i	i	i	i
CCOc1ccc(Nc2nc(CSc3nc4ccccc4c(=O)n3-c3ccccc3)cs2)cc1	i	i	i	i
